Test results taken from PubChem BioAssay AID1567 (National Center for Advancing Translational Sciences (NCATS), 2009).
Records with an inconclusive call do not appear. Values without a mark were called inactive. Calls of active or inactive are those of the source. Calls come from the whole dose curve; as a rule, active = well fitted inhibition curve with a large enough effect; inconclusive = small, poorly fitted or top-dose-only effect, or effect the other way; inactive = no such curve, though single readings can be large or run the other way.

molecular target: Thyroid hormone receptor beta (Homo sapiens) (UniProt P10828); assay: Cell-based Gene Reporter Secondary Assay to Characterize qHTS Inhibitors of the Interaction of Thyroid Hormone Receptor and Steroid Receptor Coregulator 2; conditions: WRO cells TRbeta TRE-luciferase, T3-stimulated, 16 h; series mostly up to 29.9 µM; activity change, negative = inhibition: at the top concentration
Source text: NIH Molecular Libraries Probe Production Network [MLPCN] NIH Chemical Genomics Center [NCGC] MLPCN Grant: DK058080 Assay Provider: R. Kip Guy, St. Jude Children's Research Hospital NCGC Assay Overview: Thyroid receptor (TR) regulates many homeostatic processes including basal metabolism, cardiovascular function, body weight, and lipid trafficking. TR modulators are potential therapeutics for obesity and hyperlipidemias but current thyroid analogs have undesirable side effects, particularly cardiac stimulation. This secondary assay characterized selected actives identified in the qHTS for Inhibitors of the Interaction of Thyroid Hormone Receptor and Steroid Receptor Coregulator 2. The human follicular thyroid carcinoma cell line WRO (kindly provided by Dr. M. D. Ringel) stably expresses TRbeta and a luciferase reporter gene fused to TR response element. The addition of T3 ligand elevates expression of the TRE luciferase reporter. This assay measures the transcriptional activity of compounds.
NCGC Assay Protocol Summary: Cells were maintained in RPMI 1640 culture medium supplemented with 10% heat-inactivated FBS, 0.33 mg/ml hygromycin, 0.33 mg/ml geneticin, 50 units/ml penicillin, 50 ug/ml streptomycin. Cells were harvested and resuspended at 330,000 cells/ml in assay medium (50% DMEM 50% F-12 medium without Phenol-Red (Cellgro #16-405-CV), L-glutamine, 10% heat inactivated and charcoal treated FBS, 100 uM non-essential amino acid, 50 units/ml penicillin, 50 ug/ml streptomycin). Cells were dispensed at 10,000 cells/30 ul/well into 384 well plates (Corning 3917) and incubated 12 h at 37 C and 5% CO2. Compounds and T3 (100nM final concentration) were added using a pin tool and plates were incubated 16 h incubation at 37 C and 5% CO2. Following incubation, plates were equilibrated at ambient temperature for 30 min, 30 ul of Bright-Glo (Promega) was added and luminescence was detected by an EnVision (PerkinElmer).

Thyroid hormone receptor beta (Homo sapiens), sequence (P10828 whole entry, looked up): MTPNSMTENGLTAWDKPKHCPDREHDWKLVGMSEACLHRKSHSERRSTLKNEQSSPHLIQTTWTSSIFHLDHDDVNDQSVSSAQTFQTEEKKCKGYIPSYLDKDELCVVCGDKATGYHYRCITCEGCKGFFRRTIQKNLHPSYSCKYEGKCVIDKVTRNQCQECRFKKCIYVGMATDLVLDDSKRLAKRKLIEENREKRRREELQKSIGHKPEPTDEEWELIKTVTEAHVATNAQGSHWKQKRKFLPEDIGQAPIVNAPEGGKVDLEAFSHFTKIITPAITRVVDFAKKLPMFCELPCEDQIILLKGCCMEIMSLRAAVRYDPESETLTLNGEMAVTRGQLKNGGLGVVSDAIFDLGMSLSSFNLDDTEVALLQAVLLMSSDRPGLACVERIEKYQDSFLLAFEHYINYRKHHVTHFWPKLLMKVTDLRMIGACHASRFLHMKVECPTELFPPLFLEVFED

**Q.** For Cc1ccc(OC(=S)Nc2ccc(O)cc2)cc1, which “activity change, negative = inhibition” value is on record?
**A.** -22%

**Q.** With Cc1cccc(S(=O)(=O)c2cn(Cc3ccccc3)c3cc(N4CCC(C)CC4)c(F)cc3c2=O)c1 as the compound, how does the “activity change, negative = inhibition” value read?
**A.** 0.761% [at 59.9 µM]

**Q.** How did the “activity change, negative = inhibition” value turn out when O=c1cc(C23CC4CC(CC(C4)C2)C3)[nH][nH]1 was run?
**A.** 11.1%

**Q.** With CCC(NC(=O)Nc1ccc(O)cc1)(C(F)(F)F)C(F)(F)F as the compound, how does the “activity change, negative = inhibition” value read?
**A.** 9.95%

**Q.** How did the Potency turn out when CCC(CNc1cc(OC)cc2cccnc12)NC1CCCCC1 (stereo not given) was run?
**A.** 6.31 µM (active)

**Q.** With O=C(Nc1nc2ccc(Cl)cc2s1)c1ccc(N2CCCCC2)c([N+](=O)[O-])c1 as the compound, how does the “activity change, negative = inhibition” value read?
**A.** 19.6%

**Q.** With CCOC(=O)C(NC(=O)Nc1ccc(O)cc1)(c1ccccc1)C(F)(F)F (stereo not given) as the compound, how does the “activity change, negative = inhibition” value read?
**A.** 24.2%

**Q.** Which “activity change, negative = inhibition” value does the source give for CCOc1ccc(NC(=O)C(c2ccccn2)N(C(=O)CCl)c2ccc(F)cc2)cc1 (stereo not given) here?
**A.** -6.26%

**Q.** With Cc1cc(C)cc(OCC(=O)NCCc2nc3ccccc3[nH]2)c1 as the compound, how does the “activity change, negative = inhibition” value read?
**A.** 6.99% [at 59.9 µM]

**Q.** Cn1cc(/C=C2\SC(=S)N(NC(=O)c3ccccc3)C2=O)c2ccccc21 was tested. Which “activity change, negative = inhibition” value did it give?
**A.** 2.16%

**Q.** How did the Potency turn out when COc1cc(NCCCC(C)N)c2ncccc2c1 (stereo not given) was run?
**A.** 3.16 µM (active)

**Q.** For Nc1cccnc1Sc1cc(Cl)c(Cl)cc1Cl, which “activity change, negative = inhibition” value is on record?
**A.** -26.2%

**Q.** How did the “activity change, negative = inhibition” value turn out when CC(NC(=O)Nc1ccc(O)cc1)(C(F)(F)F)C(F)(F)F was run?
**A.** -0.554%

**Q.** With CCCc1nc2c(=O)n(C)c(=O)nc-2n(C)n1 as the compound, how does the Potency read?
**A.** 0.794 µM (active)

**Q.** How did the “activity change, negative = inhibition” value turn out when O=C(NNc1cc(N2CCOCC2)nc(N2CCOCC2)n1)c1ccc([N+](=O)[O-])cc1 was run?
**A.** -19.3%

**Q.** How did the Potency turn out when COc1cc(NC(C)CCCN)c2ncccc2c1 (stereo not given) was run?
**A.** 22.4 µM (active)

**Q.** For C=CCNC(=O)/C(C#N)=C\c1cc(Cl)c(OCC)c(OC)c1, which “activity change, negative = inhibition” value is on record?
**A.** -29.7%

**Q.** With CCSc1ncc(Cl)c(C(=O)Nc2nc3ccc(OC)cc3s2)n1 as the compound, how does the “activity change, negative = inhibition” value read?
**A.** -4.44% [at 59.9 µM]

**Q.** How did the “activity change, negative = inhibition” value turn out when CCOC(=O)c1cnc2nc(NCc3ccc(OC)c(OC)c3)[nH]n2c1=O was run?
**A.** -0.994%

**Q.** For Nc1cc(-c2ccncc2)c[nH]c1=O, which Potency is on record?
**A.** 14.1 µM (active)

**Q.** For CCc1ccc2c(c1)c1nc(C)sc1n2CC, which “activity change, negative = inhibition” value is on record?
**A.** 17.3%

**Q.** Which “activity change, negative = inhibition” value does the source give for Cc1ccc2c(CC(=O)Nc3c(C(=O)c4ccc(F)cc4)oc4ccccc34)coc2c1C here?
**A.** 23.4% [at 59.9 µM]

**Q.** Which “activity change, negative = inhibition” value does the source give for CN(C)c1cc(Cl)c2nonc2c1N here?
**A.** 15.2%

**Q.** C=CCSc1nnc2n(-c3ccccc3OC)c(=O)c3c4c(sc3n12)CCC4 was tested. Which “activity change, negative = inhibition” value did it give?
**A.** 0.913%

**Q.** For CN1c2ccccc2C(C)(C)C12C=Nc1c(cc(N3CCOCC3)c3ccccc13)O2 (stereo not given), which “activity change, negative = inhibition” value is on record?
**A.** 13.7%

**Q.** With CCOc1cc(N2CCOCC2)c(OCC)cc1NC(C)C(=O)N1CCN(CC)CC1 (stereo not given) as the compound, how does the “activity change, negative = inhibition” value read?
**A.** 12%

**Q.** For Cc1ccc(-c2nc(S(=O)(=O)c3ccc(F)cc3)c(SCC(=O)NCC3CCCO3)o2)cc1 (stereo not given), which “activity change, negative = inhibition” value is on record?
**A.** -6.71%

**Q.** With Cn1c(NNC(=O)c2c(F)cccc2F)cc(=O)n(C)c1=O as the compound, how does the “activity change, negative = inhibition” value read?
**A.** 1.12%

**Q.** Which “activity change, negative = inhibition” value does the source give for CN1N=C(C(C)(C)C)CC1=O here?
**A.** 8.94%

**Q.** How did the Potency turn out when CN1c2ccccc2C(C)(C)C12C=Nc1c(ccc3ccccc13)O2 (stereo not given) was run?
**A.** 4.47 µM (active)

**Q.** For COc1ccc2ccc3c(c2c1)N=CC1(O3)N(C)c2ccccc2C1(C)C (stereo not given), which “activity change, negative = inhibition” value is on record?
**A.** -22.8%

**Q.** CN1CCc2ccc3c4c2[C@]1(C)Cc1cccc(c1-4)OCO3 was tested. Which Potency did it give?
**A.** 7.94 µM (active)

**Q.** Which “activity change, negative = inhibition” value does the source give for CC1=NN(c2ccc(F)cc2)C(=O)C1C(c1cccc(O)c1)c1c(C)[nH]n(-c2ccc(F)cc2)c1=O (stereo not given) here?
**A.** -12.9%

**Q.** Which “activity change, negative = inhibition” value does the source give for Cc1nc2ccccc2n2c(O)c(CC(=O)O)cc12 here?
**A.** -9.96%

**Q.** Which “activity change, negative = inhibition” value does the source give for O=C(O)[C@H]1CN(CCCP(=O)(O)O)CCN1 here?
**A.** -100% [at 59.9 µM]

**Q.** With Nc1cnccc1C(=O)O as the compound, how does the “activity change, negative = inhibition” value read?
**A.** -3.24%

**Q.** How did the “activity change, negative = inhibition” value turn out when Cc1nnc(SCC(=O)Nc2ccc(N(C)C)cc2)[nH]c1=O was run?
**A.** 7.12% [at 59.9 µM]

**Q.** For CC1=NN(Cc2ccccc2)C(=O)C1, which “activity change, negative = inhibition” value is on record?
**A.** 23.4%

**Q.** Which “activity change, negative = inhibition” value does the source give for CCOc1cc(C(c2c(C)[nH][nH]c2=O)c2c(C)[nH][nH]c2=O)ccc1OS(=O)(=O)c1ccc(C)cc1 here?
**A.** 18.7%

**Q.** How did the “activity change, negative = inhibition” value turn out when COc1ccc(-c2nc(CS(=O)CC(=O)NCc3ccccn3)c(C)o2)cc1 (stereo not given) was run?
**A.** -2.31%
